Hits are enriched below; roughly 7.9% of the tested compounds scored in any of these assays.
HCV inh – blocks hepatitis C virus; hit rate 3.4% among 340,000; Potency, µM (titrated, usually from 41.8 µM), hits mostly inhibitors; Huh7.5.1 HCVcc-Cre infection, luciferase reporter, 44 h; active means well fitted inhibition curve with a large enough effect; inconclusive means small, poorly fitted or top-dose-only effect, or another doubt; inactive means no such curve, though single readings can be large or run the other way
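Infectious HCVcc-Cre (~0.5 moi) was added to cells just after compound, with cells seeded 4 h earlier at 1,000 per well. Luciferase activity after 44 h culture reported infection; substrate was incubated 15 min at room temperature before reading.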
MARV entry inh – inhibitors of Marburg virus binding or cell entry | Potency, µM (titrated, usually from 37.8 µM), actives largely listed as inhibitors | Marburg virus pseudotyped entry inhibition, cell reporter | AID 540276 | hit rate 1.8% among 300,000; calls by dose curve; tested in HEK293 cells
HCMV inh – inhibitors of human cytomegalovirus. HFF cells, HCMV-luciferase reporter, 72 h; active compounds read low. hit rate 4.5% among 410,000. activity change, negative = inhibition, % at 57.5 µM; in the data active means activity change below about -60%; inconclusive means no clear call, values can overlap the other calls; inactive means above about -39%
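Luciferase read-out from HCMV-luciferase-infected HFFs (MOI 1 PFU/cell) 72 h post infection at 37C; compounds added after 16 h cell attachment; activity normalized between buffer-only basal and Salinomycin (10uM) inhibitor controls.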
LASV entry inh – inhibitors of Lassa virus binding or cell entry; hit rate 1.2% among 300,000; Lassa virus pseudotype entry inhibition, cell reporter; Potency, µM (top dose mostly 37.9 µM), most hits filed as inhibitors; calls by dose curve; tested in HEK293 cells; further: nearly all actives have a fitted effect of over 50% in size
FMDV inh – foot and mouth disease virus antiviral activity; hit rate 1.2% among 410,000; Potency, µM (series often up to 57.9 µM), actives largely listed as inhibitors; FMDV antiviral cell-based qHTS; calls by dose curve; tested in HEK293T cells; further: read-out not given here; nearly all actives have a fitted effect of over 45% in size
Hits are given with their value; - = inactive; ? = inconclusive; . = no result shown; + = active, no number; ! = not confirmed by another sample.

SMILES | HCV inh | MARV entry inh | HCMV inh | LASV entry inh | FMDV inh
O=C(c1cc2ccccc2o1)N1CCN(c2ncccn2)CC1 | - | - | - | - | -
CCOC(=O)c1ccc(NC(=O)c2nc[nH]c2C(=O)N2CCc3ccccc3C2)cc1 | - | . | - | . | -
Cc1ccc(-c2nsc(NC(=O)c3oc4cc(C)c(Cl)cc4c3C)n2)cc1 | . | - | ? | - | -
O=C1[C@H]2CCCC[C@H]2C(=O)N1CCCCN1CCN(c2nsc3ccccc23)CC1 | - | . | -61.4 | . | -
COc1ccc(CNc2oc(Cc3cccc4ccccc34)nc2C#N)cc1 | ? | ? | - | 18µM | -
CN(C)S(=O)(=O)N1CCN(C(=O)c2ccc3c(c2)OCO3)CC1 | - | - | ? | - | -
CC(CCc1ccccc1)NC(=O)CSc1n[nH]c(-c2ccccc2Cl)n1 (configuration not stated) | . | . | - | - | ?
O=C(/C=C/c1ccccc1)NC(=S)NNC(=O)c1cnccn1 | ? | ? | -98.0 | 7.94µM | -
CC(CCc1ccccc1)NC(=O)CSc1n[nH]c(-c2ccc(F)cc2)n1 (configuration not stated) | . | . | -64.8 | - | ?
CC(C)CNc1ncnc2c1sc1nc(N3CCOCC3)c3c(c12)CC(C)(C)OC3 | ? | - | - | - | -
CCc1c(C)sc2c1CCN(C(=O)Nc1cc(C)ccc1C)C2c1ccc(OC)cc1 (configuration not stated) | . | . | - | - | -
O=C(CCn1cnnn1)Nc1ccc(F)cc1 | - | ? | -103! | - | -
CN(C)c1ccc(NC(=O)Nc2ccc3c(c2)c(=O)n(C)n3Cc2ccc(Cl)cc2)cc1 | . | . | -88 | . | -
NCc1ccc(-c2nc(-c3ccc(Cl)c(O)c3)c(-c3ccncc3)[nH]2)cc1 | . | . | . | - | .
CCOC(=O)c1cnc(SCC(=O)Nc2sc(C)c(C)c2C#N)nc1N | - | ? | -64 | ? | -
COc1ccc(-c2csc(C(C)(O)c3ccccc3)n2)cc1 (configuration not stated) | . | . | - | . | -
COC(=O)c1[nH]c2c(c1C)C(=O)CC(c1cccs1)C2 (configuration not stated) | ? | ? | -76 | ? | -
Cc1cc(C)cc(NC(=O)Nc2cc(S(=O)(=O)N(C)C)ccc2C)c1 | ? | ? | - | 12.6µM | -
CCCCc1ccc(-n2nc3ccc(NC(=O)c4cc5ccccc5o4)cc3n2)cc1 | . | . | -82 | - | 25µM
C/C(=N\NC(=O)c1ccc(O)cc1)c1cccc(NC(=O)c2ccc(Cl)cc2)c1 | - | ? | - | ? | -
CC(C)(Oc1ccc(Cl)cc1)C(=O)Nc1ccc2oc(=O)ccc2c1 | . | - | -66 | - | -
COc1ccccc1Cn1c(/C=C/c2ccccc2)nc2ccccc21 | 10µM | ? | - | ? | -
Cc1ccc(-n2c(C)cc(C(=O)COc3cccnc3[N+](=O)[O-])c2C)cc1 | ? | ? | -98.6 | ? | ?
COc1ccc(C(=O)NCCn2cc(SCC(=O)Nc3cc(C)on3)c3ccccc32)cc1OC | ? | ? | - | - | -
O=C1NC[C@H](CCCCN2C[C@H](Cc3ccc(O)cc3)N(CC3CCCCC3)C(=O)C2=O)N(Cc2ccccc2)C1=O | . | . | -75 | . | -
SMILES | HCV inh | MARV entry inh | HCMV inh | LASV entry inh | FMDV inh
Cc1cc(N2CCN(C)CC2)nc2ccc(NC(=S)N3CCN(c4ccc(Cl)cc4)CC3)cc12 | ? | - | ? | - | -
COc1ccccc1CN1CCCC(CNC(=O)c2cccc3ccccc23)C1 (configuration not stated) | - | . | - | . | -
N#Cc1c(NCCCO)nc(NCc2ccccc2)c2c1CCN(Cc1ccccc1)C2 | 11µM | ? | - | ? | -
COc1cccc(C(=O)Nc2ccc3ccccc3c2)c1 | ? | ? | - | ? | -
Cc1ccc(S(=O)(=O)N2CCOCC2)cc1C(=O)NCc1ccccc1CN1CCCC1 | - | . | - | . | -
CCc1ccc(Sc2cc(C(=O)NCCCN3CCC(C)CC3)c3ccccc3n2)cc1 | . | . | -77.1 | ? | -
Cc1cc(C)nc(SCc2ccc(C(=O)N/N=C/c3ccncc3)cc2)n1 | - | - | - | - | -
CCOC(=O)C1(Cc2cccc(OC)c2)CCN(Cc2ccccc2)CC1 | ? | ? | - | ? | ?
COc1ccc(N2CC(NC(=O)/C=C\c3ccc(OC)c(OC)c3)CC2=O)cc1 (configuration not stated) | . | . | - | - | -
C=CCn1c(SCc2csc(C)n2)nc2sc3c(c2c1=O)CCCCC3 | - | - | - | ? | -
C[C@H](O)[C@@H]1C(=O)N2CCc3ccc(-c4ccccc4)cc3[C@@H]2C[C@@H]1N(C)C(=O)Nc1cc(Cl)cc(Cl)c1 | 11µM | . | - | . | -
CCCCCOc1ccc(/C=C/C(=O)Nc2sc(C)c(C)c2C(=O)OCC)cc1OC | . | . | - | - | ?
C=CCNC(=O)N1CCc2nc(CCCC)c3c(c2C1)CO[C@@H](C)C3 | . | - | . | . | .
Cc1cc(Nc2sc(C(=O)c3ccc(F)cc3)c(N)c2C(=O)Nc2ccc(F)cc2)ccc1Cl | . | . | -108 | ? | 10µM
CCc1ccc(NC(=O)Cn2nnc(C(=O)Nc3ccc(F)cc3)c2N)cc1 | . | . | - | - | -
Cc1ccccc1NC(=O)CCc1c(C)nn(-c2ccc(N3CCOCC3)nn2)c1C | - | - | + | - | -
Cc1ccc(-c2nc3cc(NC(=O)C(C)C)ccc3o2)cc1 | ? | ? | - | 11µM | -
CN1CCc2c(C#N)c(N3CCCCC3)nc(NCc3ccccc3)c2C1 | ? | ? | - | ? | -
O=C(Nc1ccc(SC(F)F)cc1)c1cc(-c2ccc3c(c2)OCCO3)on1 | . | - | -66 | ? | ?
COc1cccc(NC(=O)CN(C)C(C)C(=O)NC(C)c2ccc(Cl)cc2Cl)c1 (configuration not stated) | ? | - | - | - | -
COc1ccc(CSC2=CS(=O)(=O)c3ccccc3N2)cc1 | - | ? | -62 | - | -
Cc1c(NC(=O)c2ccc(Cl)c([N+](=O)[O-])c2)cccc1-n1cnnn1 | 11µM | ? | - | ? | -
O=C(Nc1ccccc1)Nc1ccc(Cl)c([N+](=O)[O-])c1 | 13µM | ? | ? | ? | -
CC(NC(=O)COC(=O)c1cc(=O)c2ccccc2o1)c1ccccc1 (configuration not stated) | - | - | - | ? | -
CO[C@H]1C=CO[C@@]2(C)Oc3c(C)c(O)c4c(O)c(c5c(nc6cc(C)ccn65)c4c3C2=O)NC(=O)/C(C)=C\C=C[C@H](C)[C@H](O)[C@@H](C)[C@@H](O)[C@@H](C)[C@H](OC(C)=O)[C@@H]1C | . | . | . | . | -
SMILES | HCV inh | MARV entry inh | HCMV inh | LASV entry inh | FMDV inh
CCOC(=O)C(=CNc1nc(-c2ccccc2)c(C(=O)Nc2ccc(-c3ccccc3)cc2)s1)C(=O)OCC | - | . | - | . | -
CCN(CC)S(=O)(=O)c1ccc(OCC2CCCCO2)c([N+](=O)[O-])c1 (configuration not stated) | - | - | - | ? | -
CCOC(=O)C1(CCCc2ccccc2)CCN(C(=O)C2=C(C)OCCO2)CC1 | ? | ? | -69 | ? | -
CCOC(=O)c1cnc2ccc(C)cc2c1Nc1ccc(N(CC)CC)cc1 | . | ? | -106 | ? | -
COc1ccc2c(c1)C(=NNC(=O)c1ccccn1)c1cc(OC)ccc1-2 | ? | ? | ? | - | -
O=C(NCCc1nnc2n1CCN(Cc1ccc(F)c(F)c1)CC2)c1ccoc1 | . | . | . | . | -
CCCCCn1c(=O)[nH]c2cc(C(=O)N3CCN(c4ccc(F)cc4)CC3)ccc2c1=O | ? | - | -76 | - | ?
Cc1onc(-c2ccccc2)c1C(=O)OCC(=O)Nc1ccccc1Cl | . | . | - | . | -
COCCn1c(/C=C/c2ccccc2)nc2ccccc21 | - | 10µM | - | ? | -

Source: PubChem BioAssay
